# Results as given in PubChem BioAssay (NCI).
# About 83,000 compounds went through this panel and 20% of them were active in at least one assay; those are over-represented in the sample as a whole.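 Growth was measured after 48 h exposure to one concentration of compound in 96-well plates. Values under 10 count as active.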 Unmarked numbers belong to inactive results. Activity calls are given as the source filed them.
# Legend:
# Experiment in all cases: NCI-60 one-dose screen, 48 h (100 = growth as untreated, 0 = no growth, -100 = all killed)
# T-47D breast = test system: T-47D breast
# BT-549 breast = test system: BT-549 breast
# MDA-MB-435 melanoma = test system: MDA-MB-435 melanoma
# SW-620 colon = test system: SW-620 colon
# MCF7 breast = test system: MCF7 breast
# HCT-116 colon = test system: HCT-116 colon
# HCC-2998 colon = test system: HCC-2998 colon
# KM12 colon = test system: KM12 colon
# MDA-MB-468 breast = test system: MDA-MB-468 breast
structure (smiles),measurement,setting,value
CC/C(=C(/c1ccc(O)cc1)c1ccc(OCCN(C)C(=O)COCCOCCNC(=O)Cc2ccc3c(c2)CN([C@@H]2CCC(=O)NC2=O)C3=O)cc1)c1ccccc1,growth,T-47D breast; 1 µM,19.2%
same,growth,T-47D breast; 10 µM,6.14% (active)
same,growth,BT-549 breast; 1 µM,-20.3% (active)
same,growth,BT-549 breast; 10 µM,-26% (active)
same,growth,MDA-MB-435 melanoma; 1 µM,107%
same,growth,MDA-MB-435 melanoma; 10 µM,73.6%
same,growth,SW-620 colon; 1 µM,84.2%
same,growth,SW-620 colon; 10 µM,29.6%
same,growth,MCF7 breast; 1 µM,36.1%
same,growth,MCF7 breast; 10 µM,19.6%
same,growth,HCT-116 colon; 1 µM,96.4%
same,growth,HCT-116 colon; 10 µM,101%
same,growth,HCC-2998 colon; 1 µM,97.3%
same,growth,HCC-2998 colon; 10 µM,48.9%
same,growth,KM12 colon; 1 µM,105%
same,growth,KM12 colon; 10 µM,50.3%
same,growth,MDA-MB-468 breast; 1 µM,1.33% (active)
same,growth,MDA-MB-468 breast; 10 µM,-15.7% (active)
O=C(Cc1c(-c2ccccc2[N+](=O)[O-])n(-c2ncnc3c2c(-c2ccccc2)c(-c2ccccc2)n3Cc2ccccc2)[nH]c1=O)c1ccc(Cl)c(Cl)c1,growth,T-47D breast; 10 µM unless noted,6.14% (active)
same,growth,BT-549 breast; 10 µM unless noted,-17.2% (active)
same,growth,MDA-MB-435 melanoma; 10 µM unless noted,2.32% (active)
same,growth,SW-620 colon; 10 µM unless noted,31.3%
same,growth,MCF7 breast; 10 µM unless noted,11.9%
same,growth,HCT-116 colon; 10 µM unless noted,13.7%
same,growth,HCC-2998 colon; 10 µM unless noted,24.9%
same,growth,KM12 colon; 10 µM unless noted,15.7%
CC/C(=C(/c1ccc(O)cc1)c1ccc(OCCN(C)C(=O)CCOCCNC(=O)Cc2ccc3c(c2)CN([C@@H]2CCC(=O)NC2=O)C3=O)cc1)c1ccccc1,growth,T-47D breast; 1 µM,20.9%
same,growth,T-47D breast; 10 µM,25%
same,growth,BT-549 breast; 1 µM,-12.9% (active)
same,growth,BT-549 breast; 10 µM,-25.9% (active)
same,growth,MDA-MB-435 melanoma; 1 µM,104%
same,growth,MDA-MB-435 melanoma; 10 µM,85%
same,growth,SW-620 colon; 1 µM,70.6%
same,growth,SW-620 colon; 10 µM,36%
same,growth,MCF7 breast; 1 µM,34.7%
same,growth,MCF7 breast; 10 µM,31.5%
same,growth,HCT-116 colon; 1 µM,100%
same,growth,HCT-116 colon; 10 µM,92.4%
same,growth,HCC-2998 colon; 1 µM,97.3%
same,growth,HCC-2998 colon; 10 µM,78.3%
same,growth,KM12 colon; 1 µM,95.3%
same,growth,KM12 colon; 10 µM,66.7%
same,growth,MDA-MB-468 breast; 1 µM,-2.35% (active)
same,growth,MDA-MB-468 breast; 10 µM,-18.2% (active)
CC/C(=C(\c1ccc(O)cc1)c1ccc(OCCN(C)C(=O)CCOCCNC(=O)c2ccc3c(c2)CN([C@@H]2CCC(=O)NC2=O)C3=O)cc1)c1ccccc1,growth,T-47D breast; 1 µM,38.3%
same,growth,T-47D breast; 10 µM,50.4%
same,growth,BT-549 breast; 1 µM,9.93% (active)
same,growth,BT-549 breast; 10 µM,39.3%
same,growth,MDA-MB-435 melanoma; 1 µM,100%
same,growth,MDA-MB-435 melanoma; 10 µM,95.4%
same,growth,SW-620 colon; 1 µM,87%
same,growth,SW-620 colon; 10 µM,83.6%
same,growth,MCF7 breast; 1 µM,27.9%
same,growth,MCF7 breast; 10 µM,24%
same,growth,HCT-116 colon; 1 µM,92.7%
same,growth,HCT-116 colon; 10 µM,94.8%
same,growth,HCC-2998 colon; 1 µM,99%
same,growth,HCC-2998 colon; 10 µM,103%
same,growth,KM12 colon; 1 µM,102%
same,growth,KM12 colon; 10 µM,103%
same,growth,MDA-MB-468 breast; 1 µM,25.6%
same,growth,MDA-MB-468 breast; 10 µM,5.97% (active)
O=C1CCC(N2C(=O)c3cccc(NCCCCCC(=O)N4CCN(c5ccc6nc7c(nc6c5C(F)(F)F)C(=O)c5ncccc5C7=O)CC4)c3C2=O)C(=O)N1 (stereo not given),growth,T-47D breast; 10 µM unless noted,-41.1% (active)
same,growth,BT-549 breast; 10 µM unless noted,-76.8% (active)
same,growth,MDA-MB-435 melanoma; 10 µM unless noted,-79.8% (active)
same,growth,SW-620 colon; 10 µM unless noted,-50.9% (active)
same,growth,MCF7 breast; 10 µM unless noted,-71.6% (active)
same,growth,HCT-116 colon; 10 µM unless noted,-86% (active)
same,growth,HCC-2998 colon; 10 µM unless noted,-98% (active)
same,growth,KM12 colon; 10 µM unless noted,-49.6% (active)
